From PubChem BioAssay
Shiga inhibitor: A qHTS for Small Molecule Inhibitors of Shiga Toxin; Vero cells, Shiga toxin protein synthesis inhibition reporter; inhibition, % at 38.7 µM; actives 9.2% (n = 290,000); in the data active = inhibition mostly above about 28%, no sharp cut-off; inactive = mostly below about 43%; note: 0% is about no effect
CHX counter: Cycloheximide Counterscreen for Small Molecule Inhibitors of Shiga Toxin; cell reporter, cycloheximide protein synthesis inhibition counterscreen; max response, %; actives 12% (n = 300,000); AID 2314, 2010; in the data active = max response mostly above about 13%, no sharp cut-off; inactive = mostly below about 14%; note: read at 38.3 µM for the half of the compounds with a filed dose; 0% is about no effect
Marburg entry inh: qHTS for inhibitors of binding or entry into cells for Marburg Virus; Marburg virus pseudotyped entry inhibition, cell reporter; Potency, µM (titrated, usually from 37.8 µM), inactives show at the top dose activity change, negative = inhibition, hits mostly inhibitors; actives 1.8% (n = 300,000); calls by dose curve; tested in HEK293 cells; note: potency is the fitted concentration of half-maximal effect; % is set by controls: 0 for no effect and ±100 for the full control effect
Lassa entry inh: qHTS for Inhibitors of binding or entry into cells for Lassa Virus | Lassa virus pseudotype entry inhibition, cell reporter | Potency, µM (highest dose often 37.9 µM), for the others: top-dose activity change, negative = inhibition, most hits filed as inhibitors | actives 1.2% (n = 300,000) | AID 540256, 2011; calls by dose curve; tested in HEK293 cells; note: potency is the fitted concentration of half-maximal effect; % is set by controls: 0 for no effect and ±100 for the full control effect; nearly all actives have a fitted effect of over 50% in size
The depositor's hits bear a star; ? = inconclusive; · = not tested or not shown; [ ] = remark or other dose. The list is not random: actives were taken first. Their share in the collection is about 12%.

SMILES	Shiga inhibitor	CHX counter	Marburg entry inh	Lassa entry inh
Cc1ccc(C(=O)N/C(=C\c2ccc(-c3ccccc3[N+](=O)[O-])o2)C(=O)NCCN(C)C)cc1	18.2	12.5*	?	-5.1%[46.1 µM]
Clc1cccc2sc(N3CCCCC3)nc12	81.9*	32.4*	14.2%	16.8%
COc1cc(NC(=O)C2=C(C)Nc3nnnn3C2c2ccc(SC)cc2)c(OC)cc1Cl (configuration not stated)	·	·	-3.9%[46.1 µM]	-21.3%[46.1 µM]
Cc1c2cnn(CC(=O)NC(C)C)c(=O)c2c(C)n1Cc1cccc(Cl)c1	·	·	-12.2%[46.1 µM]	6.6%[46.1 µM]
O=C(CSc1nnc(NC(=O)c2ccccc2[N+](=O)[O-])s1)NC1CCCC1	·	·	20.7%	15.9%
O=C1/C(=C/c2cccs2)SC(=S)N1CCC(=O)N1CCCCC1CCO (configuration not stated)	120.6*	38.5*	?	16.4%[46.1 µM]
c1ccn2c(SCc3cn4ccsc4n3)nnc2c1	54.1*	40.4*	9.0%	21.6%
CC1=NC(=O)C(N=Nc2cccc(O)c2)N1c1ccccc1 (configuration not stated)	55.3*	27.1*	21.8%	4.8%
CCC(Sc1nc(C)cc(=O)[nH]1)C(=O)Nc1nc2c(s1)CCCC2 (configuration not stated)	42.0*	14.9*	9.5%	-6.0%
Cc1ccc(C(=O)NNC(=O)CSc2nnc3c(n2)[nH]c2ccc(C)cc23)cc1	44.0	-2.7	-13.1%	-24.1%
C/C(CC(=O)Nc1cccc2c1CCCC2)=N\NC(=O)c1cccc2ccccc12	-7.2	-1.7	?	-9.3%
NC(=O)C1CCN(c2nc(-c3ccc(Br)cc3)cs2)CC1	28.3	19.8*	?	?
O=C(CSc1ccc2nnc(-c3cccnc3)n2n1)Nc1ccccc1C(F)(F)F	-2.8	-1.0	·	·
N/C(=N\N=C\c1ccc2c(c1)OCO2)c1nonc1N	74.7*	45.0*	?	?
CCN(c1ccccc1)S(=O)(=O)c1cc([N+](=O)[O-])ccc1N	58.3*	28.4*	?	?
CC(=O)Nc1ccc(NC2=C(Cl)C(=O)c3ccccc3C2=O)cc1	38.6	18.3	?	?
CCCCn1c(-c2cccc3ccccc23)nc2cc3[nH]c(=O)c(C(C)C)nc3cc21	-1.0	-2.8	·	·
CC(C)=CC(=O)OCc1cc([N+](=O)[O-])cc2c1OCOC2	87.7*	64.7*	?	·
COc1ccc(/C=N/NC(=O)c2cccnc2)cc1COc1ccc([N+](=O)[O-])c(C)c1	-10.2	-2.5	?	?
CCOC1(OCC)C(c2ccc(N)cc2)C(C#N)(C#N)C1(OCC)OCC (configuration not stated)	-20.9	2.8	?	-3.0%
O=C(Nc1ccc2c(c1)CCC2)c1c(F)cccc1Cl	111.9*	54.4*	18.1%[46.1 µM]	0.7%[46.1 µM]
O=C(COc1ccccc1)NCCSCc1ccco1	12.5	12.2	-3.6%[46.1 µM]	0.9%
CC(=O)Nc1ccc(S(=O)(=O)NCc2cn3ccsc3n2)cc1	-5.0	-2.7	-0.6%	?
CCCCCn1cc2c(c1-c1ccccc1Br)c(=O)n(C)c(=O)n2C	·	·	3.0%[46.1 µM]	-3.9%[46.1 µM]
C/C(=N\NC(=O)c1cccc(Br)c1)c1ccc(Br)cc1	53.7*	32.9*	6.4%	0.0%
SMILES	Shiga inhibitor	CHX counter	Marburg entry inh	Lassa entry inh
O=C(Nc1ccc(S(=O)(=O)Nc2cnc3ccccc3n2)cc1)c1cccc(OC(F)F)c1	-7.5	-6.5	-0.3%[46.1 µM]	?
O=C(COc1ccccc1)Nc1ccc(S(=O)(=O)NCc2ccco2)cc1	19.1	0.5	?	23.1µM*
CCc1ccc(CN(C)C(=O)CCc2nc3ccccc3n(-c3ccc(OC)cc3)c2=O)cc1	-17.6	4.3	10µM*	14.1µM*
O=C(Cc1cccc2ccccc12)N1CCCc2ccccc21	14.9	7.8	-2.3%	1.8%
CCOC(=O)c1c(-c2ccco2)csc1NC(=O)COC(=O)c1cnc(C)cn1	·	·	19.4%	1.7%
NC(=O)c1c(NC(=O)c2cccs2)sc2c1CCCCCC2	55.3	30.3*	?	?
FC(F)(F)c1cc(-c2ccccc2)nc(N2CCCCCC2)n1	-3.0	-0.4	18.4%	-8.7%
CCN(CC)S(=O)(=O)c1ccc(=O)n(CC(=O)N2Cc3ccccc3CC2C(N)=O)c1 (configuration not stated)	·	·	-12.9%	6.9%
CCN(CC)C(=O)COC(=O)c1cc(-c2ccc(OC)cc2)nc2ccccc12	34.7	23.0*	?	?
O=C(NCc1ccc(Cl)cc1)c1cnc2sc(N3CCCC3)nn2c1=O	·	·	·	-9.7%[46.1 µM]
CCCN(S(=O)(=O)c1ccc(OCC)cc1)S(=O)(=O)c1cccs1	36.9*	27.9*	-57.6%	-31.5%
Cc1cc(/C=C2\SC(=S)N(Cc3ccco3)C2=O)c(C)n1-c1ccccc1	80.3*	73.2*	?	?
COc1ccccc1N1CCN(C(=O)/C=C/c2ccco2)CC1	37.1*	28.0*	?	?
O=C(Cc1ccccc1[N+](=O)[O-])N1CCc2ccccc2C1	50.6	15.3*	?	8.2%
Cc1ccc(OCCNS(=O)(=O)c2cccs2)cc1	55.8	44.1*	?	2.6%
CCn1c(/C=C/c2c(C)[nH]c3ccccc23)nc2ccccc2c1=O	10.0	6.5	?	3.6%
COc1ccc(/C=N/NC(=O)c2ccn[nH]2)cc1COc1ccc([N+](=O)[O-])c(C)c1	55.1*	34.7*	-16.4%	?
CC(C)c1cc2c(s1)c1cnn(Cc3ccccc3F)c(=O)c1n2C	16.9	8.3	·	·
Cc1nn(-c2ccccc2)c(/N=C/c2ccc(O)cc2)c1-c1ccccc1	45.4	26.5*	?	?
COC(=O)c1ccc(C(=O)NC2CCCc3c2cnn3-c2cc(F)cc(F)c2)nc1 (configuration not stated)	14.0	13.3	?	-8.2%
COc1ccc(-c2ccc(C3C4C=CCC(C)C4C(=O)N3Cc3ccccc3)c(F)c2)cc1OC (configuration not stated)	11.1	15.2	·	·
O=C(CCSCc1ccccc1Cl)N1CCN(c2ccccn2)CC1	43.7*	41.2*	16.6%	1.3%
CCOc1ccc2oc(=O)cc(CN3CCN(C(=O)c4ccc(OC)c(OC)c4)CC3)c2c1	·	·	?	-0.6%[46.1 µM]
Cc1sc2c(c1C)CN(C(C)(C)C)CN2C(=O)c1ccccc1	91.0*	38.4*	-7.0%	13.2%
Cc1nn(-c2ccc(Cl)cc2Cl)c(=O)c2ccccc12	-2.7	3.9	4.1%	-18.5%
SMILES	Shiga inhibitor	CHX counter	Marburg entry inh	Lassa entry inh
CC(=O)OC1(C(C)=O)CCC2C3CC(C(F)(F)F)C4=CC(=O)CCC4(C)C3CCC21C (configuration not stated)	·	·	8.91µM*	?
CCOc1ccccc1C(=O)Nc1nnc(C(C)C)s1	14.1	6.4	·	·
COc1ccc(OCCNS(=O)(=O)c2ccccc2)cc1	-17.0	1.4	-1.4%	12.0%
COc1ccc(-c2cnc3c(-c4ccc(F)cc4)cnn3c2N)cc1	121*	51*	?	?
CN(Cc1ccccc1)C(=O)c1cc2cc(F)ccc2[nH]1	74.5*	65.0*	?	-5.8%[46.1 µM]
COc1cc(C2c3c(oc4ccccc4c3=O)C(=O)N2c2nncs2)cc(OC)c1OC (configuration not stated)	·	·	0.1%[46.1 µM]	?
Cc1cc(C)cc(NC(=O)c2ccc(S(=O)(=O)C(F)F)cc2)c1	20.9	8.1	1.3%	8.5%
CC(=O)Nc1ccc(C(=O)OCc2ccc(Cl)cc2)cc1	28.0	-2.6	?	4.3%
Cc1cccc(-c2nc3scc(CCNS(=O)(=O)c4ccc(Oc5ccccc5)cc4)n3n2)c1	·	·	·	-2.0%[46.1 µM]
CC(=O)N1CCN(C(=O)c2cc(=O)c3ccccc3o2)CC1	43.0	23.3	8.6%[46.1 µM]	3.5%[46.1 µM]
CC1CCN(CCCNC(=O)c2ccc(Cn3c(=S)[nH]c4ccc(Br)cc4c3=O)cc2)CC1	-10.6	-3.2	·	·
CCOC(=O)c1cnc2c(OC)cccc2c1N1CCN(c2ccccn2)CC1	-8.1	-0.8	11.2µM*	?
C[C@H]1O[C@@H](n2cnc3c(N)ncnc32)C[C@@H]1OP(=O)(O)OP(=O)(O)OP(=O)(O)O	5.1	13.2	·	·
O=C(N1CCOCC1)N1CCN(S(=O)(=O)c2ccc(F)cc2)CC1	·	-0.9	·	·
Cc1cccc(-n2c(O)c(C=Nc3cccc(O)c3)c3ccccc3c2=O)n1	-9.2	10.7	·	·
Cn1ncc2c(N3CCC(Cc4ccccc4)CC3)ncnc21	-2.8	10.5	1.2%[46.1 µM]	-12.8%
